Assay results reported in paper PMC5540273 (PLoS ONE, 2017).

tested on: LIMK1; conditions: concentration: 1 μM,replicates: in singlicate; n = 1
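Further: KINOMEscan kinase panel screen.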

| SMILES | %Inh |
| --- | --- |
| Cn1ccc2ncnc(Oc3ccc(NC(=O)Nc4cc(C(C)(C)C)on4)c(Cl)c3)c21 | 13% |
| CC(=O)Nc1ccc(-c2cc3ncnc(SCC(=O)O)c3s2)cc1 | 0% |
| CN(c1ccccc1CNc1nc(Nc2ccc3c(c2)CC(=O)N3)ncc1C(F)(F)F)S(C)(=O)=O | 0% |
| FC(F)(F)c1cc(Br)cc(Nc2nccc(-c3cnn4ncccc34)n2)c1 [GW810578] | 0% |
| O=C1NCCc2[nH]c(-c3ccncc3)cc21 | 5% |
| O=C(Nc1cccc(C(F)(F)F)c1)c1cccc(Oc2ccc3nccn3n2)c1 | 0% |
| Cc1ccc(CC(=O)N2CCc3cc(-c4cn(C)c5ncnc(N)c45)ccc32)cc1 [GSK2634758] | 0% |
| COC(=O)c1cccc(NC(=O)NC2CCN(c3ccnc(NCc4ccc(F)cc4)n3)CC2)c1 [GSK1379860] | 4% |
| Cn1ccc2ncnc(Oc3ccc(NC(=O)Nc4ccnc(C(F)(F)F)c4)c(Cl)c3)c21 | 16% |
| O=C(NOCC1CC1)c1cc(Br)c(F)c(F)c1Nc1ccc(I)cc1Cl | 0% |
| COc1ccc(Nc2nccc(N3CCC(NC(=O)c4cccc(C#N)c4)C3)n2)cc1 (centres unmarked) [GSK1379730] | 0% |
| COc1cccc(C2=C(Nc3cccc(Cl)c3)C(=O)NC2=O)c1 [SB-341556] | 67% |
| Cc1n[nH]c2cc(Nc3ccnc(Nc4cccc(CN5CCOCC5)c4)n3)ccc12 [GW682569] | 9% |
| C[C@@H]1CNc2c(sc3ccc4nc(-c5ccncc5)ccc4c23)C(=O)N1 | 0% |
| C[C@@H]1CCN(C(=O)N2CCCC2)C[C@@H]1N(C)c1ncnc2[nH]ccc12 | 0% |
| Cl.c1ccc(Oc2ccc(Nc3ccnc4cc(-c5ccc(CN6CCNCC6)o5)ccc34)cc2)nc1 [GW567142] | 0% |
| COc1cc2c(Nc3ccc(NC(=O)c4ccccc4)cc3)ncnc2cc1OCCCN1CCOCC1 [GSK301329] | 3% |
| c1ccc(Oc2ccc(Nc3ccnc4ccc(-c5ccccn5)cc34)cc2)cc1 [GW407034] | 5% |
| COc1cc2ncn(-c3cc(OCC4CCCCC4)c(C(N)=O)s3)c2cc1OC [GSK204559] | 2% |

| SMILES | %Inh |
| --- | --- |
| C[C@@H]1CNc2c(sc3ccc4nc(-c5ccc(O)cc5)ccc4c23)C(=O)N1 | 4% |
| NC(=O)c1ccc(-c2cc3ncnc(SCC(=O)O)c3s2)cc1 | 0% |
| CS(=O)(=O)Nc1ccc(-c2ccnc3[nH]ccc23)cc1 [GSK993273] | 0% |
| N#Cc1cccc(C(=O)NC2CCN(c3ccnc(Nc4ccc(F)cc4)n3)C2)c1 (centres unmarked) [GSK1379708] | 0% |
| CS(=O)(=O)c1cccc(CNc2nc(Nc3ccc4c(c3)[C@@H]3C[C@@H]4CNC3=O)ncc2C(F)(F)F)c1 | 0% |
| COc1cc(Nc2nccc(N3CCC(NC(=O)c4cccc(C#N)c4)C3)n2)cc(OC)c1OC (centres unmarked) [GSK1379751] | 92.6% |
| CN1CCN(CCCNc2nccc(-c3c(-c4ccc(F)cc4)nn4cc(C(N)=O)ccc34)n2)CC1 [GW622475] | 0% |
| COc1cccc(OC)c1C(=O)Nc1cccc(-c2nn3ccccc3c2-c2ccnc(Nc3cccc(F)c3)n2)c1 [GSK361065] | 31% |
| CCOC(=O)N1CCC(n2cnc(-c3ccc(F)cc3)c2-c2ccnc(N)n2)CC1 [SB-219952] | 8% |
| COC(=O)Nc1nc2cc(Oc3ccc(NC(=O)Nc4cc(C(F)(F)F)ccc4Cl)cc3)ccc2[nH]1.Cl [GW697465] | 11% |
| CS(=O)c1ccc(-c2coc3ccc(-c4n[nH]c(=O)o4)cc23)cc1 (centres unmarked) | 0% |
| Cn1ccc2ncnc(Oc3ccc(NC(=O)Nc4cncc(C(F)(F)F)c4)c(Cl)c3)c21 | 0% |
| Nc1nccc(-c2ccc3c(N)n[nH]c3c2)n1 [GSK1034945] | 0% |
| NC(=O)Nc1sc(-c2ccc(F)cc2)cc1C(N)=O [GW789449] | 3% |
| CN1CCN(CCNc2nc3cc(Oc4ccc(NC(=O)Nc5cc(C(F)(F)F)ccc5F)cc4)ccc3[nH]2)CC1.Cl.Cl [GW768504] | 0% |
| Cl.Nc1n[nH]c2cc(-c3ccccn3)ccc12 [GSK2189892] | 0% |
| CCn1c(-c2nonc2N)nc2cncc(CNC3CCNCC3)c21.Cl [SB-747651] | 14% |
| Cn1ccc2ncnc(Oc3ccc(NC(=O)Nc4cccc(C(F)(F)F)c4)c(Cl)c3)c21 | 0% |

tested on: LIMK2; conditions: concentration: 1 μM,replicates: in singlicate; n = 1

| SMILES | %Inh |
| --- | --- |
| Cn1ccc2ncnc(Oc3ccc(NC(=O)Nc4cc(C(C)(C)C)on4)c(Cl)c3)c21 | 17% |
| CC(=O)Nc1ccc(-c2cc3ncnc(SCC(=O)O)c3s2)cc1 | 0% |
| CN(c1ccccc1CNc1nc(Nc2ccc3c(c2)CC(=O)N3)ncc1C(F)(F)F)S(C)(=O)=O | 0% |
| FC(F)(F)c1cc(Br)cc(Nc2nccc(-c3cnn4ncccc34)n2)c1 [GW810578] | 0% |
| O=C1NCCc2[nH]c(-c3ccncc3)cc21 | 2% |
| O=C(Nc1cccc(C(F)(F)F)c1)c1cccc(Oc2ccc3nccn3n2)c1 | 8% |
| Cc1ccc(CC(=O)N2CCc3cc(-c4cn(C)c5ncnc(N)c45)ccc32)cc1 [GSK2634758] | 0% |
| COC(=O)c1cccc(NC(=O)NC2CCN(c3ccnc(NCc4ccc(F)cc4)n3)CC2)c1 [GSK1379860] | 0% |
| Cn1ccc2ncnc(Oc3ccc(NC(=O)Nc4ccnc(C(F)(F)F)c4)c(Cl)c3)c21 | 0% |
| O=C(NOCC1CC1)c1cc(Br)c(F)c(F)c1Nc1ccc(I)cc1Cl | 0% |
| COc1ccc(Nc2nccc(N3CCC(NC(=O)c4cccc(C#N)c4)C3)n2)cc1 (centres unmarked) [GSK1379730] | 0% |
| COc1cccc(C2=C(Nc3cccc(Cl)c3)C(=O)NC2=O)c1 [SB-341556] | 0% |
| Cc1n[nH]c2cc(Nc3ccnc(Nc4cccc(CN5CCOCC5)c4)n3)ccc12 [GW682569] | 5% |
| C[C@@H]1CNc2c(sc3ccc4nc(-c5ccncc5)ccc4c23)C(=O)N1 | 0% |
| C[C@@H]1CCN(C(=O)N2CCCC2)C[C@@H]1N(C)c1ncnc2[nH]ccc12 | 0% |
| Cl.c1ccc(Oc2ccc(Nc3ccnc4cc(-c5ccc(CN6CCNCC6)o5)ccc34)cc2)nc1 [GW567142] | 0% |
| COc1cc2c(Nc3ccc(NC(=O)c4ccccc4)cc3)ncnc2cc1OCCCN1CCOCC1 [GSK301329] | 0% |
| c1ccc(Oc2ccc(Nc3ccnc4ccc(-c5ccccn5)cc34)cc2)cc1 [GW407034] | 0% |
| COc1cc2ncn(-c3cc(OCC4CCCCC4)c(C(N)=O)s3)c2cc1OC [GSK204559] | 13% |

| SMILES | %Inh |
| --- | --- |
| C[C@@H]1CNc2c(sc3ccc4nc(-c5ccc(O)cc5)ccc4c23)C(=O)N1 | 0% |
| NC(=O)c1ccc(-c2cc3ncnc(SCC(=O)O)c3s2)cc1 | 21% |
| CS(=O)(=O)Nc1ccc(-c2ccnc3[nH]ccc23)cc1 [GSK993273] | 13% |
| N#Cc1cccc(C(=O)NC2CCN(c3ccnc(Nc4ccc(F)cc4)n3)C2)c1 (centres unmarked) [GSK1379708] | 0% |
| CS(=O)(=O)c1cccc(CNc2nc(Nc3ccc4c(c3)[C@@H]3C[C@@H]4CNC3=O)ncc2C(F)(F)F)c1 | 0% |
| COc1cc(Nc2nccc(N3CCC(NC(=O)c4cccc(C#N)c4)C3)n2)cc(OC)c1OC (centres unmarked) [GSK1379751] | 17% |
| CN1CCN(CCCNc2nccc(-c3c(-c4ccc(F)cc4)nn4cc(C(N)=O)ccc34)n2)CC1 [GW622475] | 9% |
| COc1cccc(OC)c1C(=O)Nc1cccc(-c2nn3ccccc3c2-c2ccnc(Nc3cccc(F)c3)n2)c1 [GSK361065] | 15% |
| CCOC(=O)N1CCC(n2cnc(-c3ccc(F)cc3)c2-c2ccnc(N)n2)CC1 [SB-219952] | 13% |
| COC(=O)Nc1nc2cc(Oc3ccc(NC(=O)Nc4cc(C(F)(F)F)ccc4Cl)cc3)ccc2[nH]1.Cl [GW697465] | 0% |
| CS(=O)c1ccc(-c2coc3ccc(-c4n[nH]c(=O)o4)cc23)cc1 (centres unmarked) | 0% |
| Cn1ccc2ncnc(Oc3ccc(NC(=O)Nc4cncc(C(F)(F)F)c4)c(Cl)c3)c21 | 0% |
| Nc1nccc(-c2ccc3c(N)n[nH]c3c2)n1 [GSK1034945] | 12% |
| NC(=O)Nc1sc(-c2ccc(F)cc2)cc1C(N)=O [GW789449] | 24% |
| CN1CCN(CCNc2nc3cc(Oc4ccc(NC(=O)Nc5cc(C(F)(F)F)ccc5F)cc4)ccc3[nH]2)CC1.Cl.Cl [GW768504] | 2% |
| Cl.Nc1n[nH]c2cc(-c3ccccn3)ccc12 [GSK2189892] | 0% |
| CCn1c(-c2nonc2N)nc2cncc(CNC3CCNCC3)c21.Cl [SB-747651] | 13% |
| Cn1ccc2ncnc(Oc3ccc(NC(=O)Nc4cccc(C(F)(F)F)c4)c(Cl)c3)c21 | 0% |
